From PubChem BioAssay (NCATS)
Results filed as inconclusive are left out. Calls of active or inactive are those of the source. Unless noted, the call rests on the fitted dose curve; in most records, active means well fitted curve in the direction sought with a large enough effect; inconclusive means small, poorly fitted or top-dose-only effect, or another doubt; inactive means no such curve, though single readings can be large; an effect the other way counts as inactive or inconclusive.

Columns and labels:
[1] = Cellular Toxicity (caspase-3) NIH 3T3 (AID 666); details: NIH 3T3 caspase-3 activation, apoptosis/toxicity; series mostly up to 92.2 µM
How it was run: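 Activity: caspase-3/7 induction, NIH 3T3 cells, 16 hr treatment at 37°C, luminescent Caspase-Glo detection; AC50 via Hill equation.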

[2] = Cellular Toxicity (caspase-3) Renal Proximal Tubule (AID 667); details: renal proximal tubule cells, primary cells freshly taken from rat; Potency: caspase-3 activation; series mostly up to 91.7 µM;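 further: cells exposed to compound for 16 hours at 37 °C before detection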
How it was run: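 Luminescent caspase 3/7 signal from peptide-aminoluciferin cleavage measures apoptosis in freshly isolated rat kidney proximal tubule cells after 16 h compound exposure. Concentration-response data are normalized to DMSO and 10 uM staurosporine, and AC50 values come from Hill equation fits.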

[3] = Confirmation and Secondary Assay for Modulators of Hemoglobin Beta Chain Splicing at IVS2 654 locus (AID 910); details: HeLa EGFP-654 splicing reporter, GFP fluorescence, 48 h; series mostly up to 46.1 µM;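 further: HeLa cells stably carrying EGFP split by mutant beta-globin IVS2-654 intron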
How it was run: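 HeLa cells stably expressing EGFP interrupted by β-globin IVS2-654 intron, seeded overnight in Opti-MEM/2% FCS, then treated 2 days at 37 °C. Restored splicing read as total peak GFP intensity per well by laser scanning cytometry (488 nm excitation, 500–520 nm emission); 500 nM antisense PNA as control.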

[4] = Cell Viability - LYMP2-001 (AID 921); details: LYMP2-001 lymphoblastoid cell viability; series mostly up to 92.2 µM;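 further: cells exposed to compound for 24 h at 37 °C; nearly all actives have a fitted effect of over 70% in size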
How it was run: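 CellTiter-Glo luminescence (intracellular ATP) after 24 hr compound exposure at 37 C, 2500 lymphoblastoid cells/well in complete medium. AC50 fitted with standard Hill equation; tetraoctylammonium bromide positive control.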

[5] = Confirmation and Secondary Assay for Modulators of Hemoglobin Beta Chain Splicing at IVS2 705 locus (AID 930); details: HeLa EGFP-705 splicing reporter, GFP fluorescence, 48 h; series mostly up to 46.1 µM;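 further: HeLa cells stably expressing the EGFP-705 splicing reporter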
How it was run: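 Restored EGFP fluorescence after 2-day compound exposure reports splicing correction in IVS2-705 EGFP reporter HeLa cells; positive control was 500 nM splice-blocking PNA oligo. Signal measured as well total peak GFP intensity (488 nm excitation).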

[6] = MultiTox-Fluor Cytotoxicity Assay - LYMP1-001 - Dead Cells (AID 946); details: LYMP1-001 lymphoblastoid cells, dead-cell protease fluorescence; series mostly up to 92.2 µM
How it was run: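 In this qHTS, 15 uM tetraoctylammonium bromide defined 100% and DMSO defined basal activity. Lymphoblastoid cells (LYMP1-001, 2500 per well) received compound for 16 hr at 37 C before a fluorogenic dead-cell substrate readout at 485/520 nm.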

[7] = molecular target: Cytochrome P450 3A4 (Homo sapiens) (UniProt P08684); test: qHTS Assay for Inhibitors and Substrates of Cytochrome P450 3A4 (AID 884); details: recombinant CYP3A4, Luciferin-PPXE luminescence; series mostly up to 57.1 µM; further: nearly all actives have a fitted effect of over 50% in size; further: potency means the concentration at half of the fitted maximal effect
Chain of Cytochrome P450 3A4 (Homo sapiens) (P08684 whole entry, looked up): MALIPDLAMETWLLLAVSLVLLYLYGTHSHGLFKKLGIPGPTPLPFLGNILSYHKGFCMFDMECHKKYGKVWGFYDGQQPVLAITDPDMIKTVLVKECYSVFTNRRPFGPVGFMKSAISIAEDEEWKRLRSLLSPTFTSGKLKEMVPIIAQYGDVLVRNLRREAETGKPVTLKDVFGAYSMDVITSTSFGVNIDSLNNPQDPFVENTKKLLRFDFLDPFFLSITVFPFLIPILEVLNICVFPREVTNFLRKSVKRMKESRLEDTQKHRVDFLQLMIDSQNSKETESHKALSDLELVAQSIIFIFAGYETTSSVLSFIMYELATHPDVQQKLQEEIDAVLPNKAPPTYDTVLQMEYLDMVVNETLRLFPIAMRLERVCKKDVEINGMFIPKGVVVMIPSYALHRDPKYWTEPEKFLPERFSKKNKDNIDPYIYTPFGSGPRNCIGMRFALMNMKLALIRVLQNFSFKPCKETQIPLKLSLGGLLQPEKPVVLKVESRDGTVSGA
How it was run: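 Luminescent readout of luciferin produced by CYP3A4 (20 nM) dealkylation of Luciferin-PPXE, 25 uM (its KM). NADPH-driven reaction ran 60 min at RT after 10 min compound preincubation; data scaled to 57 uM ketoconazole as 100% inhibition.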

[8] = molecular target: Cytochrome P450 3A4 (Homo sapiens) (UniProt P08684); test: qHTS Assay for Activators of Cytochrome P450 3A4 (AID 885); details: recombinant CYP3A4, Luciferin-PPXE luminescence, 60 min; series mostly up to 57.1 µM; further: nearly all actives have a fitted effect of over 65% in size
How it was run: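 Using 20nM recombinant human CYP3A4 in potassium phosphate (200mM), substrate Luciferin-PPXE at 25uM, luminescent luciferin detection followed a 60-min RT NADPH reaction; data scaled to 57 uM ketoconazole.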

[9] = molecular target: Guanine nucleotide-binding protein G(i) subunit alpha-1 (Homo sapiens) (UniProt P63096); test: qHTS Assay for Inhibitors of RGS12 GoLoco Motif Activity (Green Fluorophore) (AID 879); details: Galphai1/FITC-RGS12 GoLoco peptide, fluorescence polarization; series mostly up to 57.1 µM;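 further: negative values mean loss of peptide binding seen as reduced polarization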
Chain of Guanine nucleotide-binding protein G(i) subunit alpha-1 (Homo sapiens) (P63096 whole entry, looked up): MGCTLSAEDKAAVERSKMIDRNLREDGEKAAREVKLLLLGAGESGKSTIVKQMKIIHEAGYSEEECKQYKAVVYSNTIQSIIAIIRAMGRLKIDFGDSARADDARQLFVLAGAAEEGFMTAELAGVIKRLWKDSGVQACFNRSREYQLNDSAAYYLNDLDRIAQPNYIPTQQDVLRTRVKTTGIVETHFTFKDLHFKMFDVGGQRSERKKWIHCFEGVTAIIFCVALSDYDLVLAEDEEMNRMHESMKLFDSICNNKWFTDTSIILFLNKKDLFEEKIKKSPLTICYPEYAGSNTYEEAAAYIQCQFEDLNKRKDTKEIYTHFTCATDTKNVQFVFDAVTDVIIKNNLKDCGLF
How it was run: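 A drop in FITC polarization marked displacement of the FITC-tagged RGS12 GoLoco peptide (10 nM) from Gαi1 (50 nM). Compounds were incubated 10 min at room temperature in Tris pH 7.5 buffer containing 150 mM NaCl, 0.1 mM GDP and 0.05% NP40; unlabeled peptide titration served as control.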

[10] = molecular target: Muscarinic acetylcholine receptor M1 (Rattus norvegicus) (UniProt P08482); test: qHTS Assay for Antagonists of Acetylcholine Muscarinic M1 Receptor: Kinetic Measurement of Intracellular Calcium Response (AID 943); details: M1-expressing cells, kinetic intracellular calcium fluorescence; series mostly up to 35.3 µM; further: nearly all actives have a fitted effect of over 75% in size; further: potency means the concentration at half of the fitted maximal effect
Chain of Muscarinic acetylcholine receptor M1 (Rattus norvegicus) (P08482 whole entry, looked up): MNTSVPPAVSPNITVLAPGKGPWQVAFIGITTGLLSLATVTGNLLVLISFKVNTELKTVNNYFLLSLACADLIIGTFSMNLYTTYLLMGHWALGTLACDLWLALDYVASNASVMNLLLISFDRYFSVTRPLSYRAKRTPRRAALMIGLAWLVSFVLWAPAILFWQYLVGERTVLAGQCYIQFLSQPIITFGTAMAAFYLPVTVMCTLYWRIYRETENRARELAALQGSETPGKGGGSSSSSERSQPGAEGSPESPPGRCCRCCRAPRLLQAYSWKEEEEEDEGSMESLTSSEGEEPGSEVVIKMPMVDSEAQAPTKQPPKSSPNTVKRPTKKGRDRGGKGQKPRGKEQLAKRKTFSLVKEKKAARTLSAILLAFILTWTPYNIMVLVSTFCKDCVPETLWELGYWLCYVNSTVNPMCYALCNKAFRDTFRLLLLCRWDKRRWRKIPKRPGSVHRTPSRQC
How it was run: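 Quantitative HTS in CHO-M1 (rat receptor) cells: 10 min compound exposure ahead of 100 nM carbachol, Fluo-4 fluorescence followed 4 min, value expressed as peak-to-basal ratio.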

[11] = qHTS Assay for Identification of Small Molecule Antagonists for NFkB Signaling Pathway (AID 895; active means well fitted inhibition curve with a large enough effect in the signal ratio, with a control signal flat, not every such curve was filed as active; the % refers to the signal ratio); details: NFkB beta-lactamase reporter cells, FRET ratio 460/530, stimulated with 10 pM TNF alpha; series mostly up to 38.3 µM
How it was run: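 ME-180 NFkB-bla cells (beta-lactamase under NFkB response element), plated overnight, treated with compound then 10 pM TNF alpha (about EC50) for 5 hrs at 37 C. LiveBLAzer FRET read at 460/530 nm emission, 405 nm excitation.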

[12] = qHTS Assay for Identification of Small Molecule Agonists for Thrombopoietin (TPO) Signaling Pathway (AID 917); details: TPO signaling pathway reporter cells, agonist qHTS, stimulated with TPO at its EC50; series mostly up to 38.5 µM
How it was run: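 Ba/F3 (mouse) + hTPO receptor + GpIIb-promoter luciferase; IL-3 withdrawn overnight; compound + 26 pM TPO (EC50), 24 hrs, 37 C, 5% CO2; Steadylite luminescence, 10 min RT.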

[13] = molecular target: Muscarinic acetylcholine receptor M1 (Rattus norvegicus) (UniProt P08482); test: qHTS Assay for Antagonists of Acetylcholine Muscarinic M1 Receptor: Measurement of IP-One Response (AID 944); details: CHO-M1 cells, IP-One HTRF, antagonist mode; series mostly up to 46.1 µM; further: nearly all actives have a fitted effect of over 75% in size; further: potency means the concentration at half of the fitted maximal effect
How it was run: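 Antagonism was measured as loss of carbachol-driven (EC80) IP1 accumulation in CHO cells carrying rat M1, using a homogeneous IP-One TR-FRET kit read at 620 and 665 nm.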

[14] = molecular target: Cytochrome P450 2D6 (Homo sapiens) (UniProt P10635); test: qHTS Assay for Inhibitors and Substrates of Cytochrome P450 2D6 (AID 891); details: recombinant CYP2D6, luciferin-ME EGE luminescence; series mostly up to 57.1 µM; further: potency means the concentration at half of the fitted maximal effect; nearly all actives have a fitted effect of over 60% in size
Chain of Cytochrome P450 2D6 (Homo sapiens) (P10635 whole entry, looked up): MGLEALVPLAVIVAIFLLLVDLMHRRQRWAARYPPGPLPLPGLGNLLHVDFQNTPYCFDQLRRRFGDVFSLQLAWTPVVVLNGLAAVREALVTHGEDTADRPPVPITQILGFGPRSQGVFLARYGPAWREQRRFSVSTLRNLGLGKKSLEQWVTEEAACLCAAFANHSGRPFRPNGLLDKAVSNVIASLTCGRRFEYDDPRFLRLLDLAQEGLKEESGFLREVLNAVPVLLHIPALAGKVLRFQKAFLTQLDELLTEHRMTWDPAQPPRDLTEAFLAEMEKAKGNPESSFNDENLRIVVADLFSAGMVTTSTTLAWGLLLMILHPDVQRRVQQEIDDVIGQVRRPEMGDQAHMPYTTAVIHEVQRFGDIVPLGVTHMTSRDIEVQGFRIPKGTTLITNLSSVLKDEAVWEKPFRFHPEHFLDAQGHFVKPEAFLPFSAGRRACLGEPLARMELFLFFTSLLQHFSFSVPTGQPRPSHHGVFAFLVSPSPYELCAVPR
How it was run: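 Luminescent read-out of luciferin formed by 5 nM human CYP2D6 demethylating 30 uM Luciferin-ME EGE (Km level) over 60 min at room temperature after NADPH regeneration addition. Data normalized to full inhibition by 1.43 uM quinidine.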

[15] = molecular target: Cytochrome P450 2C19 (Homo sapiens) (UniProt P33261); test: qHTS Assay for Inhibitors and Substrates of Cytochrome P450 2C19 (AID 899); details: recombinant CYP2C19, luciferin-H EGE luminescence; series mostly up to 57.1 µM; further: potency means the concentration at half of the fitted maximal effect; nearly all actives have a fitted effect of over 60% in size
Chain of Cytochrome P450 2C19 (Homo sapiens) (P33261 whole entry, looked up): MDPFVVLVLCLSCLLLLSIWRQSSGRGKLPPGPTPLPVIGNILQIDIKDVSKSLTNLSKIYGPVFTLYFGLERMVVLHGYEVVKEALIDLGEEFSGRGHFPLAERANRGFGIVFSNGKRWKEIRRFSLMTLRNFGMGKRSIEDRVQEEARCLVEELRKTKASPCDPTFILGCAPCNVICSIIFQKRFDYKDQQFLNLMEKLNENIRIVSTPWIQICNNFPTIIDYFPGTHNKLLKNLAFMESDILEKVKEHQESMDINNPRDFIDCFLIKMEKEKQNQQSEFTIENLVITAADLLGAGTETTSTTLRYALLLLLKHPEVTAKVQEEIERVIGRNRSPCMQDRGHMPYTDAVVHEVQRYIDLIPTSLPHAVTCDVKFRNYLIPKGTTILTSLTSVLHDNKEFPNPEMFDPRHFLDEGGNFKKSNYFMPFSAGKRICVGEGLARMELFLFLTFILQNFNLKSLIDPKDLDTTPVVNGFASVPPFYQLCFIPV
How it was run: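 Signal comes from luciferase acting on luciferin released by CYP2C19-mediated hydroxylation of Luciferin-H EGE, 10uM (KM). Assay mix: 5nM enzyme, 50mM KPO4; 60 min at 37C with NADPH regeneration. Data normalized against 57uM ketoconazole.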

[16] = molecular target: Pyruvate kinase (Leishmania mexicana) (UniProt Q27686); test: qHTS Validation Assay for Inhibitors of Leishmania Mexicana Pyruvate Kinase (AID 945); further: potency means the concentration at half of the fitted maximal effect; details: purified L. mexicana pyruvate kinase, enzyme activity, E451W mutant enzyme; series mostly up to 57.5 µM
Chain of Pyruvate kinase (Leishmania mexicana) (Q27686 2-499 E452W): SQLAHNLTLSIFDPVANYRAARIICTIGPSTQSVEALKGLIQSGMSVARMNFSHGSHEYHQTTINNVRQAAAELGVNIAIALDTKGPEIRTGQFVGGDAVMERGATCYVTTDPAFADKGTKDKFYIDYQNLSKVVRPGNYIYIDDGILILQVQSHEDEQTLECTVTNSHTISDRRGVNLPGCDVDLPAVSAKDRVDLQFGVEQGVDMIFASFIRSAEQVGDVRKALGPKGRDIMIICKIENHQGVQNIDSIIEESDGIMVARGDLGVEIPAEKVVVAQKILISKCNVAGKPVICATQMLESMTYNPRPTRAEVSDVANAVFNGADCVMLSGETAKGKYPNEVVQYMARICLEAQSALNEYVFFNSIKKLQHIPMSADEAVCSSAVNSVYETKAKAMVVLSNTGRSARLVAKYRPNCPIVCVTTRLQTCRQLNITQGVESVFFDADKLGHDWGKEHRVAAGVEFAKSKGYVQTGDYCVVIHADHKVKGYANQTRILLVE
How it was run: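 Purified LmPYK (E451W mutant, 0.2 nM) was incubated 1 h at room temperature with 0.5 mM PEP and 0.1 mM ADP in 50 mM imidazole pH 7.2, 50 mM KCl, 7 mM MgCl2; ATP formed was read by PKLight luminescence, normalized to DMSO wells.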

[17] = molecular target: Cytochrome P450 2C9 (Homo sapiens) (UniProt P11712); test: qHTS Assay for Inhibitors and Substrates of Cytochrome P450 2C9 (AID 883); details: recombinant CYP2C9, luciferin-H luminescence, 60 min; series mostly up to 57.1 µM; further: potency means the concentration at half of the fitted maximal effect; nearly all actives have a fitted effect of over 60% in size
Chain of Cytochrome P450 2C9 (Homo sapiens) (P11712 whole entry, looked up): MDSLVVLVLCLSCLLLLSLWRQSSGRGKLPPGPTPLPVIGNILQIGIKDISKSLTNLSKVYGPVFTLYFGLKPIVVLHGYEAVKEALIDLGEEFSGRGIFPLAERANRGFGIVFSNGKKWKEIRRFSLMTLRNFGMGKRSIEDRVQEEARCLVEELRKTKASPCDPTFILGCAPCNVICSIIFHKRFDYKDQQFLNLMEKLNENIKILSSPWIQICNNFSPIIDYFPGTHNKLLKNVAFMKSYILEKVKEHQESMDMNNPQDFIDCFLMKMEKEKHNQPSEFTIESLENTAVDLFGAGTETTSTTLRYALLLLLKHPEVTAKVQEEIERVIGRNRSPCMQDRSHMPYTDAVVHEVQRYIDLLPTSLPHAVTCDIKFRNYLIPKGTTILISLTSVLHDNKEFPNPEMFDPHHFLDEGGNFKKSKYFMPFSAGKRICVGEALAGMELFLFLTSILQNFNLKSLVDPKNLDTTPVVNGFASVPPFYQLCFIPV
How it was run: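 Signal: luciferase luminescence reporting luciferin produced by CYP2C9. Conditions: 10nM enzyme, Luciferin-H 100uM at KM, 25mM KPO4, 37C, 60 min NADPH-driven reaction. Reference: 57uM sulphaphenazole as 100% inhibition.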

[18] = qHTS Assay for Identification of Small Molecule Antagonists for Thrombopoietin (TPO) Signaling Pathway (AID 918); details: TPO-dependent cell signaling reporter, antagonist mode; further: potency means the concentration at half of the fitted maximal effect; nearly all actives have a fitted effect of over 60% in size
How it was run: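 Antagonist mode at EC50 TPO (26 pM) in IL-3-free medium; murine Ba/F3 cells with human TPO receptor and GPIIb-promoter luciferase, 24 hrs at 37 C before luminescent detection.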

Measured: Potency

S=c1[nH]c2ccccc2s1
inactive: [1] | [2] | [3] | [4] | [5] | [6]

O=C1CN(/N=C/c2ccc([N+](=O)[O-])o2)C(=O)N1
inactive: [1] | [2] | [3] | [4] | [5] | [6]

CN(C)c1ccc(N=NS(=O)(=O)O)cc1
inactive: [1] | [2] | [7] | [4] | [6]

C#C[C@]1(O)CC[C@H]2[C@@H]3CCc4cc(O)ccc4[C@H]3CC[C@@]21C
inactive: [1] | [2] | [8] | [4]

CCCOC(=O)c1ccc(O)cc1
inactive: [1] | [2] | [4] | [6]

N#C/C(=C\c1ccc(O)c(O)c1)C(=O)NCCCc1ccccc1
inactive: [9] | [8] | [10]
active: [7] 2510 nM

O=C(O)[C@@H]1C[C@@H](C(=O)O)N1
inactive: [9] | [7] | [11] | [12] | [10] | [13]

COc1ccccc1CNCCCCCCNCCCCCCCCNCCCCCCNCc1ccccc1OC
inactive: [9] | [8] | [11]

Fc1ccc(C(OCCCc2cnc[nH]2)c2ccc(F)cc2)cc1
inactive: [9] | [8] | [16]
active: [7] 794 nM | [14] 631 nM | [15] 4 nM | [10] 5010 nM | [13] 7940 nM

CN=c1nc(-c2ccccc2)n(-c2ccccc2)s1
active: [17] 2000 nM | [15] 3160 nM | [18] 2510 nM | [13] 12600 nM | [16] 5010 nM
inactive: [9] | [8] | [11]

COc1cccc(C(=O)NCCN2CCN(c3ccc(Cl)cc3)CC2)c1
inactive: [9] | [8] | [11] | [12]
